Results on five molecules are retold here after PubChem BioAssay.

Each structure is given as a SMILES string. Active and inactive are the calls of the source.

The target of one test is Albumin (Bos taurus) (UniProt P02769). The experiment in a line: bovine serum albumin binders on microarray, profiling panel, artefact control for SMM control protein annotation, biochemical, small-molecule microarray, Alexa647 label, 635/667 nm fluorescence (AID 1118).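 Also: score merges 667 nm emission intensity and signal-to-noise per printed compound spot.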 As to conditions: BSA-A647 binding, fluorescence 635 nm, higher = more signal.
Test [1] is described as follows: small-molecule microarray binders of probe aXIP, primary screen, biochemical, NeuroSMM set, 635/667 nm fluorescence (AID 1119).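 Also: probe is the protein aXip251-270 applied at 1 µg/mL to compound-printed slides; binding of probe to printed compounds measured as 667 nm fluorescence plus signal to noise.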 The settings on record: higher = more signal, called active from +8 up or from −8 down.
A short description of test [2]: small-molecule binders of probe aNOTCH3, primary screen, biochemical, small-molecule microarray, 635/667 nm fluorescence (AID 1120).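 Also: probe is a biotin-tagged antibody raised against NOTCH3 rather than NOTCH3 protein; score merges spot fluorescence near 667 nm with spot signal to noise.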 As to conditions: higher = more signal.
The nature of test [3]: small-molecule binders of probe aNOTCH2, primary screen, biochemical, small-molecule microarray, 635/667 nm fluorescence (AID 1121).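 Also: score merges feature fluorescence read at 667 nm with its signal to noise.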 The settings on record: higher = more signal.
The target in test [4] is Carbonic anhydrase 2 (Homo sapiens) (UniProt P00918). As to the kind of experiment: CAII small-molecule binders, profiling panel, biochemical, small-molecule microarray, Alexa647-labelled CAII (AID 1122). As to conditions: CAII-A647 binding fluorescence, higher = more signal.
Test [5] is described as follows: COS7 lysate on small-molecule microarray, probe aHis, 635 nm (AID 1123).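 Also: z-score combines 667nm fluorescence intensity with signal-to-noise per printed compound spot.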 The settings on record: COS7 cell lysate, fluorescence, higher = more signal.
A short description of test [6]: compound binding in COS7 lysate, probe aLAP1, primary screen, cell lysate, small-molecule microarray (AID 1124).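 Also: lysate comes from COS7 cells expressing LAP1 and is applied at 0.3 µg/mL; score merges spot fluorescence near 667 nm with signal-to-noise over triplicate slides.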 The settings on record: probe aLAP1, fluorescence, higher = more signal.
The subject of another test is Sam68 (KHDRBS1). As to the kind of experiment: Sam68 small-molecule binders, primary screen, biochemical, small-molecule microarray, 635 nm fluorescence (AID 1125).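 Also: score merges 667 nm channel intensity with signal to noise over triplicate slides.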 As to conditions: small-molecule microarray binding, higher = more signal.
The subject of test [7] is Chordin-like protein 2 (CHRDL2). As to the kind of experiment: CHRDL2 small-molecule binders, primary screen, biochemical, small-molecule microarray, 635 nm fluorescence (AID 1126).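 Also: printed compound slides probed with Chrdl2 protein at 4 µg/mL for 1 h at 4 C; score merges 667 nm emission intensity with signal to noise over three replicate slides.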 The settings on record: small-molecule microarray binding, fluorescence 635 nm; higher = more signal.
For test [8], the target named is Concanavalin-A (Canavalia ensiformis) (UniProt P02866). The experiment in a line: ConA small-molecule binders, primary screen, artefact control for SMM control protein annotation, biochemical, small-molecule microarray, Alexa647 label, 635 nm (AID 1127).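 Also: z combines 667 nm emission intensity with signal-to-noise across three replicate slides.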 The settings on record: ConA-A647 binding fluorescence, higher = more signal.
The nature of test [9]: anti-His antibody binders, primary screen, artefact control for SMM control protein annotation, biochemical, small-molecule microarray, 635 nm fluorescence (AID 1128).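 Also: score merges feature fluorescence with signal-to-noise for each printed compound spot.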 The settings on record: anti-His Alexa647 antibody binding, higher = more signal.
Test [10] deals with Human papillomavirus type 1a E7 protein (residues 1-88). As to the kind of experiment: HPV1a E7 small-molecule binders, primary screen, biochemical, small-molecule microarray, residues 1-88, 635 nm (AID 1129). The settings on record: small-molecule microarray binding, fluorescence 635 nm; higher = more signal.
Test [11] concerns the target Focal adhesion kinase 1 (Homo sapiens) (UniProt Q05397). The experiment in a line: small-molecule microarray binders of FAK, primary screen, biochemical, 635/667 nm fluorescence, BSA, DTT (AID 1130).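 Also: composite of spot emission at 667 nm and signal to noise over triplicate slides.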 As to conditions: PTK2 binding, 635 nm fluorescence, higher = more signal.
Test [12] deals with Fibrinogen (Alexa647-labelled). As to the kind of experiment: fibrinogen binders on compound microarrays, profiling panel, artefact control for SMM control-protein annotation, biochemical, small-molecule microarray, 635/667 nm fluorescence (AID 1131).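 Also: z-score merges 667 nm fluorescence with per-spot signal-to-noise over triplicate slides.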 As to conditions: fibrinogen-A647 binding fluorescence, higher = more signal.
The target of test [13] is Follistatin (Homo sapiens) (UniProt P19883). As to the kind of experiment: follistatin binders on small-molecule microarrays, primary screen, biochemical, small-molecule microarray, 635/667 nm fluorescence (AID 1132). The settings on record: FST binding, 635 nm fluorescence, higher = more signal.
Test [14] has as its target Fibroblast growth factor 2 (Homo sapiens) (UniProt P09038). The experiment in a line: FGF2 binders on small-molecule microarrays, primary screen, biochemical, small-molecule microarray, 635/667 nm fluorescence (AID 1133). As to conditions: small-molecule microarray binding, FGF2, fluorescence 635/667; higher = more signal.
The nature of test [15]: mitochondrial membrane potential change in A549 cells, profiling panel, cell-based, JC-1 fluorescence, basal, 24 h, 100 nL (AID 1138).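 Also: A549 lung adenocarcinoma cells under basal conditions with no added stimulus; test concentration not given here.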 The settings on record: higher = more signal.
A further test relates to Lefty1. The experiment in a line: Lefty1 binders on small-molecule microarrays, primary screen, biochemical, small-molecule microarray, 635/667 nm fluorescence (AID 1139). The settings on record: small-molecule microarray binding, fluorescence 635/667; higher = more signal.
Test [16] concerns wheat germ agglutinin (Triticum aestivum), Alexa647-labelled. As to the kind of experiment: wheat germ agglutinin binders on compound microarrays, profiling panel, artefact control for SMM control-protein annotation, biochemical, small-molecule microarray, 635/667 nm fluorescence (AID 1140).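 Also: score merges 667 nm feature emission with signal to noise over triplicate slides.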 As to conditions: WGA-A647 binding, 635 nm fluorescence, higher = more signal.
The target in test [17] is Luciferin 4-monooxygenase (Photinus pyralis) (UniProt P08659). The experiment in a line: firefly luciferase enzyme inhibitors, primary screen, biochemical, luminescence, purified enzyme, 2006 set (AID 1141).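 Also: cell-free assay with purified firefly luciferase at 100 ng per well in PBS; test concentration not given here.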 As to conditions: SteadyGlo luminescence, 30 min, higher = more signal, called active from +8 up or from −8 down.
Sequence of Luciferin 4-monooxygenase (Photinus pyralis) (P08659 whole entry, looked up): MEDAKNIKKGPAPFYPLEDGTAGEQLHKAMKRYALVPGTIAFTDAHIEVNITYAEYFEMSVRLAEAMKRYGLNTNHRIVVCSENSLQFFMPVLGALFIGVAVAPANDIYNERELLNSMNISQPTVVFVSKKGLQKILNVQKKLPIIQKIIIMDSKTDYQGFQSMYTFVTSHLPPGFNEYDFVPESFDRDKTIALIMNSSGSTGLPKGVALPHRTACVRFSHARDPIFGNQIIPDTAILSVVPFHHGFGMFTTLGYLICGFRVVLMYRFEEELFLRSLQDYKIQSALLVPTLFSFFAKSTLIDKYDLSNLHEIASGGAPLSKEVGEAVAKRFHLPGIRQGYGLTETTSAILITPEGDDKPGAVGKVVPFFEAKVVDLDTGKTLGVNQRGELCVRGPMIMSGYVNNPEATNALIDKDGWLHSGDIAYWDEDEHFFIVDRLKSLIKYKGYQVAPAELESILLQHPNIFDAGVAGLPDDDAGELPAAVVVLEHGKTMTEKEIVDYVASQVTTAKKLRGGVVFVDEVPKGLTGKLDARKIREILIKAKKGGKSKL

Sequence of Focal adhesion kinase 1 (Homo sapiens) (Q05397 whole entry, looked up): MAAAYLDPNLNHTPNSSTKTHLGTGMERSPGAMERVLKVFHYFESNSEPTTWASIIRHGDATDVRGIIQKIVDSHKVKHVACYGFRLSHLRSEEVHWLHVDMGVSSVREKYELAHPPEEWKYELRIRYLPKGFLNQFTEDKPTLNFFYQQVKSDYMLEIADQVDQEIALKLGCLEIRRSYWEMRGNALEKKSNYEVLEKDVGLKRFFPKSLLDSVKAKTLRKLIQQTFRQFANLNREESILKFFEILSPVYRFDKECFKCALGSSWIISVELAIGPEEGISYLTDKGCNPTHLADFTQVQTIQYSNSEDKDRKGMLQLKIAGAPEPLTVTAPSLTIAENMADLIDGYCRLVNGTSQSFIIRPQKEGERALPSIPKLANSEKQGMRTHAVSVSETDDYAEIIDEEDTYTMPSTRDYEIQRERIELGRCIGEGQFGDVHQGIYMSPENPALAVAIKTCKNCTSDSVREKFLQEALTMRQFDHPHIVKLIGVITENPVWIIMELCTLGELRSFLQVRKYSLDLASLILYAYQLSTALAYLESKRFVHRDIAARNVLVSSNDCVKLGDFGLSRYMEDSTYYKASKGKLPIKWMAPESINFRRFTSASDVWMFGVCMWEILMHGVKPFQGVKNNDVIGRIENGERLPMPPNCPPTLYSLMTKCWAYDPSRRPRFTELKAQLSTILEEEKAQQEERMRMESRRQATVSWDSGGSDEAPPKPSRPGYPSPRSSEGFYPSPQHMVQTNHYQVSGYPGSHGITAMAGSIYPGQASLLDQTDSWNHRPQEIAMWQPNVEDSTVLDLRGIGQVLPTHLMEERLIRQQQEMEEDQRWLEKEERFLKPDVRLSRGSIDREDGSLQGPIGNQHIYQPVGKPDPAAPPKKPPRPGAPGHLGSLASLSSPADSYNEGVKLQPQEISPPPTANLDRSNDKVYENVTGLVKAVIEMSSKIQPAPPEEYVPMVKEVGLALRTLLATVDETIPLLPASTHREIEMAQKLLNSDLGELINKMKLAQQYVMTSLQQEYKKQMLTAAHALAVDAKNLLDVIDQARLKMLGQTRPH
Sequence of Concanavalin-A (Canavalia ensiformis) (P02866 whole entry, looked up): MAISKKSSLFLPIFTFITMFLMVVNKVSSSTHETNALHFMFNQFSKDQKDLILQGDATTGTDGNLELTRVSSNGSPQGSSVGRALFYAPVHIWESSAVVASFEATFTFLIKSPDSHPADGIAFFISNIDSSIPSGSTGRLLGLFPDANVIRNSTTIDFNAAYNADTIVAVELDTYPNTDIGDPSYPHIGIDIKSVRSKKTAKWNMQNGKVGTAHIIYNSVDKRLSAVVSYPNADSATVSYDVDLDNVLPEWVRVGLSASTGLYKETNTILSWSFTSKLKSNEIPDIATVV
Sequence of Albumin (Bos taurus) (P02769 whole entry, looked up): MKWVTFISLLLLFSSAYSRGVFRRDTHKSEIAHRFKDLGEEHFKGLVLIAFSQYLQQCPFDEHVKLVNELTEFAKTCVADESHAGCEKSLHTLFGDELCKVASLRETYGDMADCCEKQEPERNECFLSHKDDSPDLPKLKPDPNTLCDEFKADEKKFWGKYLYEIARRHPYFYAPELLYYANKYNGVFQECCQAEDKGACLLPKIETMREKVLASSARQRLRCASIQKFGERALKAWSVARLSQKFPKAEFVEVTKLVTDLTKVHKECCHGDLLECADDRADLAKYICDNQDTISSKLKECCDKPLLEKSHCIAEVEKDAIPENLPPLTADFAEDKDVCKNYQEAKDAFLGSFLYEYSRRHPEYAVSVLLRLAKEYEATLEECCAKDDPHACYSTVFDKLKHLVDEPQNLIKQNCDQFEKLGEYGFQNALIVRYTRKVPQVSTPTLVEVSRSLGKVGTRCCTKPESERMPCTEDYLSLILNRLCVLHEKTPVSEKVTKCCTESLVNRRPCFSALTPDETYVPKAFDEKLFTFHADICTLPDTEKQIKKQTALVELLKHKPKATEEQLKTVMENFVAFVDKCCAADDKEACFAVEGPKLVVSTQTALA
Sequence of Follistatin (Homo sapiens) (P19883 whole entry, looked up): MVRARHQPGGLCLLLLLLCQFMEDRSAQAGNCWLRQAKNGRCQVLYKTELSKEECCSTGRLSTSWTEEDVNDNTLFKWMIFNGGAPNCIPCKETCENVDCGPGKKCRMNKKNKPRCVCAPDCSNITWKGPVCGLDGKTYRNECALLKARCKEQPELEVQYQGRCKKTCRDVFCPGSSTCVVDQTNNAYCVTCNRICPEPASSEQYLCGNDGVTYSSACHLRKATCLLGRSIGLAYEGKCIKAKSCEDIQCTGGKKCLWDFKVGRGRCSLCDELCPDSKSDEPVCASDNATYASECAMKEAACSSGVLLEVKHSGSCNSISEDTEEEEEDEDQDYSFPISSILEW
Sequence of Fibroblast growth factor 2 (Homo sapiens) (P09038 whole entry, looked up): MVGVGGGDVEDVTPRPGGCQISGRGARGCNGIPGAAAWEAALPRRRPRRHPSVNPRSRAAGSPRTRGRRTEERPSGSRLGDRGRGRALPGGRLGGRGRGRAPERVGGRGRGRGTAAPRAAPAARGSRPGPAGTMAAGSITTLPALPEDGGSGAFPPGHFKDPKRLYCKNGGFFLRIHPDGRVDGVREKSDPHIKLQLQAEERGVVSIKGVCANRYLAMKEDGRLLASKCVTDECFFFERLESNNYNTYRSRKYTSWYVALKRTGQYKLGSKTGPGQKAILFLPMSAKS

Turning to `CO[C@H]1O[C@H](CO)[C@@H](OC(=O)Nc2ccc3c(c2)OCO3)[C@H](OC(=O)c2cc3ccccc3[nH]2)[C@H]1OC(=O)c1cc2ccccc2[nH]1`, the composite z-score is 0.429 with Albumin (Bos taurus); -0.0932 in test [2]; -0.0875 in test [3]; 0.402 in [4]; -0.0481 in [5]; 0.0757 in test [6]. The composite z-score with Sam68 (KHDRBS1) was 0.12; in test [7], 0.725; in [8], -0.391; in [9] it was 0.935; in test [10], -0.174; in test [11], 0.622. For the same molecule, the composite z-score is -0.3 in [12]; 0.372 in test [13]; 0.791 in test [14]; 0.366 with Lefty1; -0.0971 in [16]. Moreover, in [1], the composite Z-score is 0.993 (inactive). In addition, the z-score was -1.56 in [15] and -2.78 (inactive) in test [17].

For the molecule `CC(C)C(=C=CC[C@H](O)c1ccc(OCCO)cc1)C[C@H](O)c1ccccn1`, the composite z-score with Albumin (Bos taurus) is 0.449; in [2] it was -0.0044; in test [3], -0.13; in test [4] it was 0.513; in test [5], 0.619; in test [6], 0.864. In addition, the composite z-score is 1.19 in the test with Sam68 (KHDRBS1); -0.237 in [7]; -0.057 in [8]; 0.923 in test [9]; 0.955 in test [10]; 0.104 in test [11]. The composite z-score is 0.3 in test [12]; 0.135 in test [13]; -0.139 in [14]; 0.334 in the test on Lefty1; 0.0804 in test [16]. In [1], the composite Z-score was 0.168 (inactive). Also, the z-score is 1.51 in test [15] and -2.27 (inactive) in test [17].

On to `[N-]=[N+]=Nc1ccccc1[C@H]1OC(c2ccc(OCCCO)cc2)=N[C@@]1(Cc1ccccc1)C(=O)N1CCCCC1`, for which the composite z-score with Albumin (Bos taurus) was found to be 0.899; in test [2], 0.369; in test [3], 0.208; in [4] it was 0.38; in test [5], 2.36; in test [6], 0.19. Also, the composite z-score with Sam68 (KHDRBS1) amounted to 1.13; in test [7], 0.618; in [8], 1.19; in test [9] it was 1.55; in [10] it was 1.2; in test [11], 0.724. The composite z-score in test [12] amounted to 0.963; in test [13] it was 1.45; in test [14], 1.67; in the test on Lefty1, 0.0229; in test [16], 0.945. Also, the composite Z-score in [1] was 0.498 (inactive). Besides, the z-score in test [15] was -1.43; in test [17] it was -6.62 (inactive).

With `[N-]=[N+]=Nc1ccccc1[C@H]1OC(c2ccc(OCCCO)cc2)=N[C@@]1(CCS(=O)(=O)c1ccccc1)C(=O)NCCN1CCOCC1`, the composite z-score is 0.189 in the test with Albumin (Bos taurus); 0.189 in test [2]; 0.069 in test [3]; 0.449 in test [4]; 1.72 in [5]; 0.503 in test [6]. Further, the composite z-score was 1.31 in the test with Sam68 (KHDRBS1); 0.577 in test [7]; 0.923 in [8]; 1.51 in [9]; 1.26 in [10]; 0.56 in [11]. The composite z-score in test [12] came out at 0.938; in test [13] it was 1.34; in [14] it was 0.471; with Lefty1 it was 0.619; in [16], 0.821. The composite Z-score in test [1] is -0.363 (inactive). In addition, the z-score in [15] is 0.162; in test [17], -6.93 (inactive).

For the molecule `Cc1ccc(S[C@]2(C(=O)O)CC(=O)N(Cc3cc(C(F)(F)F)cc(C(F)(F)F)c3)[C@@H]2c2ccc(CO)cc2)cc1`, the composite z-score was -1.78 with Albumin (Bos taurus); -0.512 in test [2]; -0.154 in test [3]; 0.65 in test [4]; 1.23 in test [5]; 0.549 in test [6]. The composite z-score in the test with Sam68 (KHDRBS1) is -0.25; in [7], -2.37; in test [8], -1.24; in [9], -1.45; in test [10], -0.889; in test [11], -0.194. Also, the composite z-score in [12] was -0.84; in test [13], -1.22; in [14], -0.897; in the test with Lefty1, -1.66; in [16], -1.31. Further, in test [1], the composite Z-score is -0.483 (inactive). The z-score in [15] is -0.389; in [17] it was -0.0278 (inactive).
